PubChem BioAssay AID1159580 (chemical genetic matrix, 2015)
In all, about 5,500 compounds went through this assay and about 2,000 (36%) were called active. Not shown: some 18% with an inconclusive outcome. No stated cut-off is given here; in the data, active means normalized growth mostly below about 0.91 (no sharp cut-off); inconclusive means no clear call, values can overlap the other calls; inactive means mostly above about 0.92. The list shows a part of the results.

Experiment: chemical genetic growth profiling, strain panel (AID 1159580);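 further: tested at 20 µM; growth read once vehicle control cultures reached saturation at 30 °C; 1 = growth at the plate median or of vehicle wells; lower values mean less growth of the strain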
Settings: growth OD

Measured: normalized growth

O=C(O)c1cc2ccccc2c(Cc2c(O)c(C(=O)O)cc3ccccc23)c1O
active: S. cerevisiae deletion strains, locus YJR066W, strain TOR1, active compounds read low 0.819 | S. cerevisiae deletion strains, locus YLR113W, strain HOG1, active compounds read low 0.847 | S. cerevisiae deletion strains, locus YNL183C, strain NPR1, active compounds read low 0.829
inactive: S. cerevisiae deletion strains, locus YJR043C, strain POL32, active compounds read low 1.01 | S. cerevisiae deletion strains, locus YKL009W, strain mrt4, active compounds read low 0.989 | S. cerevisiae deletion strains, locus YKL068W, active compounds read low 1.01 | S. cerevisiae deletion strains, locus YKL085W, strain MDH1 (second series), active compounds read low 1 | S. cerevisiae deletion strains, locus YKL085W, strain MDH1, active compounds read low 1 | S. cerevisiae deletion strains, locus YKL160W, strain elf1, active compounds read low 1 | S. cerevisiae deletion strains, locus YKR001C, strain vps1, active compounds read low 0.966 | S. cerevisiae deletion strains, locus YKR026C, strain gcn3, active compounds read low 0.998 | S. cerevisiae deletion strains, locus YKR091W, strain srl3, active compounds read low 1 | S. cerevisiae deletion strains, locus YLL001W, strain dnm1, active compounds read low 0.996 | S. cerevisiae deletion strains, locus YLL026W, active compounds read low 1 | S. cerevisiae deletion strains, locus YLL041C, strain sdh2, active compounds read low 0.992 | S. cerevisiae deletion strains, locus YLR027C, strain aat2, active compounds read low 0.999 | S. cerevisiae deletion strains, locus YLR039C, strain RIC1, active compounds read low 0.996 | S. cerevisiae deletion strains, locus YLR058C, strain SHM2, active compounds read low 1 | S. cerevisiae deletion strains, locus YLR102C, strain apc9, active compounds read low 0.994 | S. cerevisiae deletion strains, locus YLR221C, strain rsa3, active compounds read low 0.99 | S. cerevisiae deletion strains, locus YLR258W, strain gsy2, active compounds read low 0.996 | S. cerevisiae deletion strains, locus YLR262C, strain YPT6 (second series), active compounds read low 1.01 | S. cerevisiae deletion strains, locus YLR262C, strain YPT6, active compounds read low 1.07 | S. cerevisiae deletion strains, locus YLR268W, strain sec22, active compounds read low 0.993 | S. cerevisiae deletion strains, locus YLR320W, strain mms22, active compounds read low 0.991 | S. cerevisiae deletion strains, locus YLR330W, strain CHS5, active compounds read low 0.996 | S. cerevisiae deletion strains, locus YLR342W, strain FKS1 (second series), active compounds read low 0.972 | S. cerevisiae deletion strains, locus YLR342W, strain FKS1, active compounds read low 0.998 | S. cerevisiae deletion strains, locus YLR357W, strain rsc2, active compounds read low 0.99 | S. cerevisiae deletion strains, locus YLR370C, strain arc18, active compounds read low 1.01 | S. cerevisiae deletion strains, locus YLR371W, strain rom2, active compounds read low 0.966 | S. cerevisiae deletion strains, locus YLR384C, strain iki3, active compounds read low 0.988 | S. cerevisiae deletion strains, locus YLR418C, strain cdc73, active compounds read low 0.93 | S. cerevisiae deletion strains, locus YML016C, strain PPZ1, active compounds read low 0.978 | S. cerevisiae deletion strains, locus YML032C, strain rad52, active compounds read low 0.994 | S. cerevisiae deletion strains, locus YML120C, strain ndi1, active compounds read low 1 | S. cerevisiae deletion strains, locus YML124C, strain tub3, active compounds read low 0.994 | S. cerevisiae deletion strains, locus YMR058W, strain fet3, active compounds read low 1 | S. cerevisiae deletion strains, locus YMR078C, strain ctf18, active compounds read low 0.984 | S. cerevisiae deletion strains, locus YMR125W, strain sto1, active compounds read low 1 | S. cerevisiae deletion strains, locus YMR129W, active compounds read low 0.997 | S. cerevisiae deletion strains, locus YMR205C, strain PFK2, active compounds read low 1.01 | S. cerevisiae deletion strains, locus YMR223W, strain ubp8, active compounds read low 1 | S. cerevisiae deletion strains, locus YMR231W, strain pep5, active compounds read low 1 | S. cerevisiae deletion strains, locus YMR263W, strain SAP30, active compounds read low 0.999 | S. cerevisiae deletion strains, locus YMR307W, strain GAS1, active compounds read low 1.1 | S. cerevisiae deletion strains, locus YNL067W, strain RPL9B, active compounds read low 1.01 | S. cerevisiae deletion strains, locus YNL071W, strain lat1, active compounds read low 0.987 | S. cerevisiae deletion strains, locus YNL209W, strain ssb2, active compounds read low 1 | S. cerevisiae deletion strains, locus YNL233W, strain BNI4, active compounds read low 1.01 | S. cerevisiae deletion strains, locus YNL248C, strain rpa49, active compounds read low 0.984 | S. cerevisiae deletion strains, locus YNL250W, strain rad50, active compounds read low 1.01 | S. cerevisiae deletion strains, locus YNL271C, strain bni1, active compounds read low 1.01 | S. cerevisiae deletion strains, locus YNL298W, strain CLA4, active compounds read low 0.983 | S. cerevisiae deletion strains, locus YNL307C, strain MCK1, active compounds read low 0.996 | S. cerevisiae deletion strains, locus YNL322C, strain KRE1 (second series), active compounds read low 1.02 | S. cerevisiae deletion strains, locus YNR049C, strain mso1, active compounds read low 1 | S. cerevisiae deletion strains, locus YNR052C, strain pop2, active compounds read low 0.981 | S. cerevisiae deletion strains, locus YOL012C, strain htz1 0.665 | S. cerevisiae deletion strains, locus YOL147C, strain pex11, active compounds read low 1 | S. cerevisiae deletion strains, locus YOR001W, strain rrp6, active compounds read low 1.01 | S. cerevisiae deletion strains, locus YOR061W, strain CKA2, active compounds read low 0.984 | S. cerevisiae deletion strains, locus YOR069W, strain VPS5, active compounds read low 0.999 | S. cerevisiae deletion strains, locus YOR070C, strain gyp1, active compounds read low 1 | S. cerevisiae deletion strains, locus YOR080W, strain dia2, active compounds read low 1 | S. cerevisiae deletion strains, locus YOR083W, strain WHI5, active compounds read low 1 | S. cerevisiae deletion strains, locus YOR106W, strain vam3, active compounds read low 0.976 | S. cerevisiae deletion strains, locus YOR136W, strain idh2, active compounds read low 1 | S. cerevisiae deletion strains, locus YOR144C, strain elg1, active compounds read low 0.99 | S. cerevisiae deletion strains, locus YOR184W, strain ser1, active compounds read low 0.989 | S. cerevisiae deletion strains, locus YOR231W, strain MKK1, active compounds read low 0.875 | S. cerevisiae deletion strains, locus YOR265W, strain rbl2, active compounds read low 0.991 | S. cerevisiae deletion strains, locus YOR270C, strain vph1, active compounds read low 0.974 | S. cerevisiae deletion strains, locus YOR290C, strain snf2, active compounds read low 0.989 | S. cerevisiae deletion strains, locus YOR316C, strain cot1, active compounds read low 0.997 | S. cerevisiae deletion strains, locus YPL051W, strain arl3, active compounds read low 1.01 | S. cerevisiae deletion strains, locus YPL055C, strain LGE1, active compounds read low 1 | S. cerevisiae deletion strains, locus YPL078C, strain atp4, active compounds read low 1 | S. cerevisiae deletion strains, locus YPL106C, strain sse1, active compounds read low 0.964 | S. cerevisiae deletion strains, locus YPL240C, strain hsp82, active compounds read low 0.976 | S. cerevisiae deletion strains, locus YPL256C, strain CLN2, active compounds read low 0.905 | S. cerevisiae deletion strains, locus YPR119W, strain clb2, active compounds read low 0.988 | S. cerevisiae deletion strains, locus YPR141C, strain kar3, active compounds read low 1.02 | S. cerevisiae deletion strains, locus YPR163C, strain tif3, active compounds read low 0.995 | S. cerevisiae deletion strains, locus YPR167C, strain met16, active compounds read low 0.991 | S. cerevisiae deletion strains, strain wtn01, active compounds read low 0.985 | S. cerevisiae strains, strain wild type, active compounds read low 1
